Measurements from the supplement of paper PMC8728848.
Many of the other results were omitted from the sample, so the strongest signals are more common in it than they were.

Tests used:
Test in all cases: glycan array binding signal (z-score within array); higher = stronger binding
Details in all cases: glycan notation: IUPAC condensed, linker removed
[1] = biological target: Gal(b1-4)GlcNAc(b1-3)Gal(b1-4)GlcNAc(b1-3)Gal(b1-4)GlcNAc(b1-3)Gal(b1-4)GlcNAc(b1-2)[Gal(b1-4)GlcNAc(b1-3)Gal(b1-4)GlcNAc(b1-3)Gal(b1-4)GlcNAc(b1-3)Gal(b1-4)GlcNAc(b1-6)]Man(a1-6)[Gal(b1-4)GlcNAc(b1-3)Gal(b1-4)GlcNAc(b1-3)Gal(b1-4)GlcNAc(b1-3)Gal(b1-4)GlcNAc(b1-2)Man(a1-3)]Man(b1-4)GlcNAc(b1-4)[Fuc(a1-6)]GlcNAc
Procedure, shortened: (§1)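 Glycan array binding is given as a within-array Z-score, which can be read as non-binding when negative. The arrays, 3228 of them, came from the Consortium for Functional Glycomics database and were retained only where the protein sequence was available. Z-scores were averaged across arrays of the same protein sequence at different concentrations or buffers and across linkers.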

[2] = biological target: Gal(b1-4)GlcNAc(b1-6)Gal(b1-4)GlcNAc
Procedure, shortened: as §1

Gal3S(b1-3)GalNAc = biological target: Gal3S(b1-3)GalNAc
Procedure, shortened: as §1

Gal3S(b1-4)GlcNAc6S = biological target: Gal3S(b1-4)GlcNAc6S
Procedure, shortened: as §1

[3] = biological target: Gal3S(b1-4)[Fuc(a1-3)]GlcNAc
Procedure, shortened: as §1

[4] = biological target: Gal3S(b1-4)[Fuc(a1-3)]GlcNAc6S
Procedure, shortened: as §1

Gal6S(b1-4)GlcNAc6S = biological target: Gal6S(b1-4)GlcNAc6S
Procedure, shortened: as §1

GalNAc(b1-4)Gal(b1-4)Glc = biological target: GalNAc(b1-4)Gal(b1-4)Glc
Procedure, shortened: as §1

GalNAc3S(b1-4)GlcNAc = biological target: GalNAc3S(b1-4)GlcNAc
Procedure, shortened: as §1

GalNAc4S6S(b1-4)GlcNAc = biological target: GalNAc4S6S(b1-4)GlcNAc
Procedure, shortened: as §1

[5] = biological target: GlcNAc(a1-4)Gal(b1-4)GlcNAc(b1-3)Gal(b1-4)[Fuc(a1-3)]GlcNAc(b1-3)Gal(b1-4)[Fuc(a1-3)]GlcNAc
Procedure, shortened: as §1

[6] = biological target: GlcNAc(a1-6)Gal(b1-4)GlcNAc
Procedure, shortened: as §1

[7] = biological target: GlcNAc(b1-2)Man(a1-3)[GlcNAc(b1-4)][GlcNAc(b1-2)Man(a1-6)]Man(b1-4)GlcNAc(b1-4)[Fuc(a1-6)]GlcNAc
Procedure, shortened: as §1

[8] = biological target: GlcNAc(b1-3)Gal(b1-4)GlcNAc(b1-3)Gal(b1-4)GlcNAc(b1-3)Gal(b1-4)GlcNAc(b1-3)Gal(b1-4)GlcNAc(b1-2)Man(a1-3)[GlcNAc(b1-3)Gal(b1-4)GlcNAc(b1-3)Gal(b1-4)GlcNAc(b1-3)Gal(b1-4)GlcNAc(b1-3)Gal(b1-4)GlcNAc(b1-2)Man(a1-6)]Man(b1-4)GlcNAc(b1-4)[Fuc(a1-6)]GlcNAc
Procedure, shortened: as §1

[9] = biological target: GlcNAc(b1-3)Gal(b1-4)GlcNAc(b1-6)[Gal(b1-3)]GalNAc
Procedure, shortened: as §1

[10] = biological target: GlcNAc(b1-3)Gal(b1-4)GlcNAc(b1-6)[GlcNAc(b1-3)]Gal(b1-4)GlcNAc
Procedure, shortened: as §1

[11] = biological target: GlcNAc(b1-4)[GlcNAc(b1-6)]GalNAc
Procedure, shortened: as §1

[12] = biological target: Man(a1-2)Man(a1-2)Man(a1-3)Man
Procedure, shortened: as §1

Man(b1-4)GlcNAc = biological target: Man(b1-4)GlcNAc
Procedure, shortened: as §1

[13] = biological target: Neu5Ac(a2-3)Gal(b1-3)GalNAc(b1-3)Gal(a1-4)Gal(b1-4)Glc
Procedure, shortened: as §1

[14] = biological target: Neu5Ac(a2-3)Gal(b1-3)[Fuc(a1-4)]GlcNAc(b1-3)Gal(b1-3)[Fuc(a1-4)]GlcNAc
Procedure, shortened: as §1

[15] = biological target: Neu5Ac(a2-3)Gal(b1-4)GlcNAc(b1-2)[Neu5Ac(a2-3)Gal(b1-4)GlcNAc(b1-4)]Man(a1-3)[GlcNAc(b1-4)][Neu5Ac(a2-3)Gal(b1-4)GlcNAc(b1-4)Man(a1-6)]Man(b1-4)GlcNAc(b1-4)GlcNAc
Procedure, shortened: as §1

[16] = biological target: Neu5Ac(a2-3)[GalNAc(b1-4)]Gal(b1-4)GlcNAc
Procedure, shortened: as §1

[17] = biological target: Neu5Ac(a2-6)Gal(b1-4)GlcNAc(b1-3)GalNAc
Procedure, shortened: as §1

[18] = biological target: Neu5Ac(a2-6)GlcNAc(b1-4)GlcNAc
Procedure, shortened: as §1

[19] = biological target: Neu5Ac(a2-8)Neu5Ac(a2-3)Gal(b1-3)GalNAc(b1-4)[Neu5Ac(a2-3)]Gal(b1-4)Glc
Procedure, shortened: as §1

[20] = biological target: Neu5Gc(a2-6)Gal(b1-4)GlcNAc
Procedure, shortened: as §1

B1: Flo1 (Saccharomyces cerevisiae), P32768 (protein)
chain: SGATEACLPAGQRKSGMNINFYQYSLKDSSTYSNAAYMAYGYASKTKLGSVGGQTDISIDYNIPCVSSSGTFPCPQEDSYGNWGCKGMGACSNSQGIAYWSTDLFGFYTTPTNVTLEMTGYFLPPQTGSYTFKFATVDDSAILSVGGATAFNCCAQQQPPITSTNFTIDGIKPWGGSLPPNIEGTVYMYAGYYYPMKVVYSNAVSWGTLPISVTLPDGTTVSDDFEGYVYSFDDDLSQSNCTVPDPSNY
glycan array binding signal (z-score) [1]: 1.44 | glycan array binding signal (z-score) [2]: -0.551 | glycan array binding signal (z-score) (Gal3S(b1-3)GalNAc): -0.392 | glycan array binding signal (z-score) (Gal3S(b1-4)GlcNAc6S): -0.289 | glycan array binding signal (z-score) [3]: -0.778 | glycan array binding signal (z-score) [4]: -0.547 | glycan array binding signal (z-score) (Gal6S(b1-4)GlcNAc6S): -0.216 | glycan array binding signal (z-score) (GalNAc(b1-4)Gal(b1-4)Glc): 3.53 | glycan array binding signal (z-score) (GalNAc3S(b1-4)GlcNAc): -0.358 | glycan array binding signal (z-score) (GalNAc4S6S(b1-4)GlcNAc): 3.28 | glycan array binding signal (z-score) [5]: 2.23 | glycan array binding signal (z-score) [6]: -0.009 | glycan array binding signal (z-score) [7]: 0.011 | glycan array binding signal (z-score) [8]: -0.202 | glycan array binding signal (z-score) [9]: -0.618 | glycan array binding signal (z-score) [10]: -2.82 | glycan array binding signal (z-score) [11]: -0.024 | glycan array binding signal (z-score) [12]: 0.403 | glycan array binding signal (z-score) (Man(b1-4)GlcNAc): -0.306 | glycan array binding signal (z-score) [13]: -0.211 | glycan array binding signal (z-score) [14]: 0.24 | glycan array binding signal (z-score) [15]: 0.143 | glycan array binding signal (z-score) [16]: 0.215 | glycan array binding signal (z-score) [17]: 0.748 | glycan array binding signal (z-score) [18]: -0.394 | glycan array binding signal (z-score) [19]: 1.62 | glycan array binding signal (z-score) [20]: -0.199
